{"source": "PubChem BioAssay AID602476", "about": "(National Center for Advancing Translational Sciences (NCATS), 2012)", "note": "Results filed as inconclusive are left out. Where a call stands in place of a potency, no number is given. Activity calls are given as the source filed them. Calls follow the shape of the dose curve; as a rule, active = well fitted activation curve with a large enough effect; inconclusive = small, poorly fitted or top-dose-only effect; inactive = flat fitted curve, though single readings scatter."}
{"assay": "FLuc inhibitory activity for the follow-up compounds in a cell-based translational read-through assay", "conditions": "GripTite 293 FLucUGA read-through, luminescence, 48 h; series mostly up to 38.3 µM", "text": "NCGC Assay Overview: Firefly (Photinus pyralis) luciferase is one of the most commonly used transcriptional reporters. It is considered one of the more dynamically responsive reporters - that is, responsive to changes in reporter transcription - as it requires no post-translational modifications and is enzymatically active directly after protein synthesis (Wood, 1998). With no endogenous expression in mammalian cells and without the requirement of external excitation, it offers very little background signal, thus generally providing excellent signal to background for most assays. Previous profiling work to determine the prevalence of compounds that affect FLuc enzymatic activity (PubChem AID 411) identified that ~3% of the MLSMR library (then at ~72K) inhibited FLuc (Auld et al., 2008). […] Of the compounds identified in this profile that inhibited FLuc, 151 compounds were selected for further analysis, in an effort to better understand their mode of inhibiting FLuc. The assay described here was to determine the activity of the compounds in a cell-based firefly luciferase reporter gene assay originally designed to identify compounds that enchanced translational read-through of a FLuc cDNA that contained a premature stop codon (Auld et al., 2009; Auld et al., 2010). Compounds that enhance translational read-through or compounds that stabilize FLuc intracellularly are identified as active compounds in the assay.\nNCGC Assay Protocol Summary: Reagents: Transient transfection of FlucUGA construct: TransFast Transfection Reagent (Promega #E2431); FLucUGA construct (refer to Auld et al., 2009) #GripTite 293 MSR Cell Line (Invitrogen #R795-07) #Complete growth media: DMEM (Invitrogen #11965), 10% HIFBS, 0.1mM MEM NEAA, 5mL/L pen-strep (of 5000U/mL stock), 600ug/mL Geneticin #Assay media: DMEM without phenol red (Invitrogen #21063), 5% charcoal-stripped HIFBS (Hyclone #SH30071.03), 0.1mM MEM NEAA In-house detection reagent: 300mM Tris-HCl, 300mM Trizma base, 300mM MgCl, 1% Triton-X100, 5mM DTT, 500uM Coenzyme A trilithium salt (Sigma #C3019),450uM ATP (Sigma #A7699), 1mM D-luciferin sodium salt monohydrate (Biosynth #L8240) Control compounds used were two known firefly luciferase inhibitors (3-(5-(3-chlorophenyl)-1,2,4-oxadiazol-3-yl)benzoic acid and 5-(2-fluorophenyl)-3-phenyl-1,2,4-oxadiazole), and DMSO. Assay Summary: Transient transfection of FlucUGA construct: Day 1: GripTite cells were plated in T175 flasks at a density of 1.75 x 10^7 cells/T175 flask in complete growth media without Geneticin and allowed to grow ON in a 37 degrees Celsius incubator. Day 2: Cells in T175 flask were transfected - with 10ug of DNA and 30uL Transfast in 12mL complete growth media without serum and without Geneticin for 4 hours at 37 degrees Celsius. After incubation, cells were trypsinized, spun down, and resuspended to a concentration of 3.3 x 10^5 cells/mL in assay media. 6uL of cells in assay buffer were dispensed at 2000cells/well (3.3 x 10^5 cells/mL) into Greiner solid-white TC-treated 1536-well plates using a Multidrop Combi (Thermo Fisher Scientific). Plates were incubated for one hour at 37 degree Celsius, 95% humidity, 5% CO2. These assay plates were then treated with 23nL of compound or DMSO using a Kalypsys pin tool, which allows for delivery of a 12-point titration of each compound to the assay plate, with a final compound concentration ranging from approximately ~38uM to 0.2nM. Assay plates were then incubated for 48 hours. After incubation, plates were washed three times with DPBS (7uL/well). After the third wash, 6uL of DPBS was added to each well. 3uL of 3X luciferase detection reagent was then added to each well using a flying reagent dispenser (FRD). After a 15 minute incubation to allow for cell lysis, luciferase activity was measured using a ViewLux CCD imager (PerkinElmer), with an average exposure time of 2-12 seconds."}
{"molecule": "COc1ccc2nc(NC(=O)c3ccc(NS(=O)(=O)c4cccs4)cc3)sc2c1", "Potency": "inactive"}
{"molecule": "Cc1ccc(S(=O)(=O)N2CCOCC2)cc1C(=O)Nc1ccccc1C(=O)O", "Potency": "inactive"}
{"molecule": "Cc1c(C)c2ccc(OCC(=O)Nc3ccccn3)c(C)c2oc1=O", "Potency": "5.04 µM (active)"}
{"molecule": "COc1cccc(-c2nc3ccccc3s2)c1", "Potency": "1.26 µM (active)"}
{"molecule": "COc1ccc(C(=O)Nc2ccccc2-c2nc3ccccc3s2)c(OC)c1", "Potency": "inactive"}
{"molecule": "CCOc1ccc2nc(NC(=O)c3cccnc3)sc2c1", "Potency": "14.2 µM (active)"}
{"molecule": "O=C(O)c1ccccc1NC(=O)c1ccccc1Nc1ccccc1", "Potency": "inactive"}
{"molecule": "COc1ccccc1C(=O)Nc1ccc(C(=O)Nc2ccccc2C(=O)O)cc1", "Potency": "inactive"}
{"molecule": "Cc1ccc2sc(-c3ccc(N)cc3)nc2c1", "Potency": "1.59 µM (active)"}
{"molecule": "O=C(Nc1ccc(Cl)cc1-c1nc2ccccc2s1)c1ccco1", "Potency": "inactive"}
{"molecule": "O=C(Nc1ccccc1C(=O)O)c1ccc(Cl)c(S(=O)(=O)N2CCOCC2)c1", "Potency": "inactive"}
{"molecule": "Oc1ccc(-c2nc3ccccc3s2)c(O)c1", "Potency": "10 µM (active)"}
{"molecule": "Cc1cccc(NS(=O)(=O)c2cccc(C(=O)Nc3cccc(C(=O)O)c3)c2)c1", "Potency": "inactive"}
{"molecule": "COc1ccc2nc(NC(=O)CCc3nc(-c4ccccc4F)no3)sc2c1", "Potency": "inactive"}
{"molecule": "Cc1ccc(C(=O)Nc2cccc(C(=O)O)c2)cc1", "Potency": "4.49 µM (active)"}
{"molecule": "COc1ccc2nc(NC(=O)c3ccco3)sc2c1", "Potency": "0.634 µM (active)"}
